Experimental data taken from the supplement of paper PMC8728848.
Many of the other results were omitted from the sample, so the strongest signals are more common in it than they were.

Each substance was assayed on Gal(b1-4)GlcNAc(b1-6)GalNAc (assay: glycan array binding signal (z-score within array); higher = stronger binding). Settings: glycan notation: IUPAC condensed, linker removed.
Summary of the method: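 Arrays were curated from the Consortium for Functional Glycomics database, 3228 in total, and kept only where the protein sequence was available. Binding is expressed as a within-array Z-score. This score was averaged across arrays of the same protein sequence at different concentrations or buffers and across linkers, and negative values can be read as non-binding.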

Sequence of PILRa (Mus musculus), Q2YSF3 (Q2YSF3 entry or part of it): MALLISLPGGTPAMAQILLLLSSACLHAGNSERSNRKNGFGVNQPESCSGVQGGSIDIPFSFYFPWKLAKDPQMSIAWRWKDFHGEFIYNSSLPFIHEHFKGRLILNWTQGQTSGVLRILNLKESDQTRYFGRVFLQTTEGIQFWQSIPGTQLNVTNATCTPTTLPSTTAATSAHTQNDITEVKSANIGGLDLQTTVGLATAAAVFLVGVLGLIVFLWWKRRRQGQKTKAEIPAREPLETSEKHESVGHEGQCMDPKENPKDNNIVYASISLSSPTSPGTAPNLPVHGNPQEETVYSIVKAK
Sequence of wLAT-1A (Homo sapiens), Q01650 (Q01650 whole entry): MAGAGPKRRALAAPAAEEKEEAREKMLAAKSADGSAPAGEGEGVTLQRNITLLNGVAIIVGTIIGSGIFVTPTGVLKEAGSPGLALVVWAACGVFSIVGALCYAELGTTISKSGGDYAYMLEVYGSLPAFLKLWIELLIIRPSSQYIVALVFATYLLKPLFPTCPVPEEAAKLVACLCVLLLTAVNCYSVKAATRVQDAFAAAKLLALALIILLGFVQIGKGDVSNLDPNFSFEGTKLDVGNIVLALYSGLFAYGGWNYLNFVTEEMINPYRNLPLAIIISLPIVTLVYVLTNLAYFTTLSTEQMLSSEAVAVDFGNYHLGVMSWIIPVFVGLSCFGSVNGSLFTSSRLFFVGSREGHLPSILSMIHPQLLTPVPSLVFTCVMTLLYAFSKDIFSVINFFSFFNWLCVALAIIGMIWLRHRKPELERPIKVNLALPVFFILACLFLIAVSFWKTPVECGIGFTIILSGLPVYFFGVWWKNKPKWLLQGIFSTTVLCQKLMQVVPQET
Sequence of SRLC (Mus musculus), Q8VIF6 (Q8VIF6 other isoform, or with tags, fused parts or gaps): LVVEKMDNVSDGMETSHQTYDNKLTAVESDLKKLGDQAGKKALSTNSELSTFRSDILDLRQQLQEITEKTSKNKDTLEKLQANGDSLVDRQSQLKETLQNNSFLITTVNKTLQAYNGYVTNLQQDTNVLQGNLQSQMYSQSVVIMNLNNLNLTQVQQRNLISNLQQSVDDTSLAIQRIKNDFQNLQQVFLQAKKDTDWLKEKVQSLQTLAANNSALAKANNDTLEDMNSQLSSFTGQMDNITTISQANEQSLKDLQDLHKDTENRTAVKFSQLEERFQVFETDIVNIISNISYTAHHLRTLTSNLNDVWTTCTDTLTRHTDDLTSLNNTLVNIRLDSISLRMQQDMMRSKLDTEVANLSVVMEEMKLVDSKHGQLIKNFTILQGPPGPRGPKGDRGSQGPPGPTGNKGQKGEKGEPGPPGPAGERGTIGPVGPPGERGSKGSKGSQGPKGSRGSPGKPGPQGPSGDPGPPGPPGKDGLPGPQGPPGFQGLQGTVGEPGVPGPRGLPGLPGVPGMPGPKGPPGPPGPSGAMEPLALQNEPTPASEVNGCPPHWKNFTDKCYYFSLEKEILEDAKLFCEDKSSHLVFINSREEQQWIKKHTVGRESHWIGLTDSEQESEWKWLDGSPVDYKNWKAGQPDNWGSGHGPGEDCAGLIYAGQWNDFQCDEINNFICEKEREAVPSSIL

Substance	glycan array binding signal (z-score)
MpAFP RI GFP (Marinomonas primoryensis)	-0.359
PILRa (Mus musculus), Q2YSF3	-0.218
wLAT-1A (Homo sapiens), Q01650	0.12
SRLC (Mus musculus), Q8VIF6	-0.239
